Experimental data published in PubChem BioAssay (Tox21).
Inconclusive results are not listed. A call without a number means that no potency is given here. Calls of active or inactive are those of the source. Unless noted, the call rests on the fitted dose curve; in most records, active means well fitted curve in the direction sought with a large enough effect in the repeat runs; inconclusive means weak or mixed curves; inactive means no such curve, though single readings can be large; an effect the other way counts as inactive or inconclusive.

Key:
[1] = qHTS assay for small molecules that induce genotoxicity in human embryonic kidney cells expressing luciferase-tagged ATAD5 (AID 651632); further: nearly all actives have a fitted effect of over 15% in size
In short: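 Quantitative HTS in HEK293T expressing luciferase-tagged ATAD5, whose levels rise upon DNA damage. Exposure ran 16 hr at 37C and 5% CO2, with luminescence read 30 min after Amplite addition at room temperature.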

[2] = qHTS assay for small molecules that induce genotoxicity in human embryonic kidney cells expressing luciferase-tagged ATAD5 - cell viability (AID 651634; calls by dose curve; further: nearly all actives have a fitted effect of over 25% in size; further: potency means the concentration at half of the fitted maximal effect)
In short: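 After 15.5 hr incubation with compound at 37C, 5% CO2, HEK293T ATAD5-luciferase cells received CellTiter-Fluor reagent; fluorescence intensity was quantified following 30 min at 37C.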

[3] = qHTS assay for small molecule disruptors of the mitochondrial membrane potential - cell viability (AID 720634; calls by dose curve; further: nearly all actives have a fitted effect of over 20% in size; further: potency means the concentration at half of the fitted maximal effect)
In short: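 ATP-based luminescent viability readout (CellTiter-Glo, 30 min, room temperature) in HepG2 cells multiplexed with the m-MPI membrane potential dye; compound exposure lasted 1 hr at 37 C.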

[4] = qHTS assay to test for compound auto fluorescence at 590 nm (red) in HepG2 cells (AID 720674)
In short: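 Fluorescence at 590 nm emission following 540 nm excitation was recorded from HepG2 wells one hour after compound transfer, with DMSO-only wells as vehicle and Rose Bengal sodium equivalency as the scale.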

[5] = qHTS assay to test for compound auto fluorescence at 535 nm (green) in HepG2 cells (AID 720675)
[6] = qHTS assay to test for compound auto fluorescence at 460 nm (blue) in HEK293 cells (AID 720678)
In short: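 HEK293, 2,000 cells/well, 10% dialyzed FBS; attach 4-5 hr 37C; pin compound or DMSO; o/n 37C/5% CO2; fluorescence 405/460 nm; triamterene-equivalent units.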

[7] = qHTS assay to test for compound auto fluorescence at 590 nm (red) in HEK293 cells (AID 720679)
In short: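 Intensity at 540nm excitation and 590nm emission is reported as Rose Bengal sodium-equivalent autofluorescence. Measurements followed overnight exposure (37C, 5% CO2) of HEK293 cells, 2,000 per well, to 23 nL compound.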

[8] = qHTS assay to test for compound auto fluorescence at 535 nm (green) in HEK293 cells (AID 720680)
[9] = qHTS assay to test for compound auto fluorescence at 460 nm (blue) in HEK293 cell free culture (AID 720681)
In short: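 Compounds were added to cell-free DMEM with 10% FBS and fluorescence read directly. The blue channel used 405 nm excitation and 460 nm emission, with triamterene as the reference fluorophore.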

[10] = qHTS assay to test for compound auto fluorescence at 535 nm (green) in HEK293 cell free culture (AID 720682)
In short: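 Green-channel intensity (Ex/Em 485/535 nm) was recorded from compound-treated wells containing only DMEM with 10% FBS. Fluorescein provided the equivalency standard.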

[11] = qHTS assay to test for compound auto fluorescence at 590 nm (red) in HEK293 cell free culture (AID 720683)
In short: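 Cell-free wells of DMEM with 10% FBS received compound, and intrinsic fluorescence was read at excitation/emission 540/590 nm. Values expressed as equivalence to Rose Bengal sodium.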

[12] = qHTS assay to test for compound auto fluorescence at 535 nm (green) in HepG2 cell free culture (AID 720686)
[13] = qHTS assay to test for compound auto fluorescence at 460 nm (blue) in HepG2 cells (AID 720687)
In short: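 HepG2 cells in MEM with 10% FBS, attached overnight at 37 C, were exposed to compound or DMSO for 1 hr at 37 C, 5% CO2. Blue fluorescence was read at 405/460 nm, with triamterene as reference fluorophore.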

[14] = qHTS assay to test for compound auto fluorescence at 590 nm (red) in HepG2 cell free culture (AID 720684)
In short: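 Auto fluorescence equivalency versus Rose Bengal sodium, red channel Ex/Em 540/590 nm; compounds in cell-free MEM/10% FBS; DMSO vehicle control.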

[15] = qHTS assay to test for compound auto fluorescence at 460 nm (blue) in HepG2 cell free culture (AID 720685)
In short: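 Cell-free plates of MEM plus 10% FBS received 23 nL compound or DMSO vehicle; blue-channel (405/460 nm) intensity scored against triamterene as reference fluorophore.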

[16] = molecular target: Glucocorticoid receptor (Homo sapiens) (UniProt P04150); experiment: qHTS assay to identify small molecule agonists of the glucocorticoid receptor (GR) signaling pathway (AID 720691; active means well fitted activation curve with a large enough effect in the signal ratio in the repeat runs, not every such curve was filed as active; the % refers to the signal ratio)
Glucocorticoid receptor (Homo sapiens), sequence (P04150 whole entry, looked up): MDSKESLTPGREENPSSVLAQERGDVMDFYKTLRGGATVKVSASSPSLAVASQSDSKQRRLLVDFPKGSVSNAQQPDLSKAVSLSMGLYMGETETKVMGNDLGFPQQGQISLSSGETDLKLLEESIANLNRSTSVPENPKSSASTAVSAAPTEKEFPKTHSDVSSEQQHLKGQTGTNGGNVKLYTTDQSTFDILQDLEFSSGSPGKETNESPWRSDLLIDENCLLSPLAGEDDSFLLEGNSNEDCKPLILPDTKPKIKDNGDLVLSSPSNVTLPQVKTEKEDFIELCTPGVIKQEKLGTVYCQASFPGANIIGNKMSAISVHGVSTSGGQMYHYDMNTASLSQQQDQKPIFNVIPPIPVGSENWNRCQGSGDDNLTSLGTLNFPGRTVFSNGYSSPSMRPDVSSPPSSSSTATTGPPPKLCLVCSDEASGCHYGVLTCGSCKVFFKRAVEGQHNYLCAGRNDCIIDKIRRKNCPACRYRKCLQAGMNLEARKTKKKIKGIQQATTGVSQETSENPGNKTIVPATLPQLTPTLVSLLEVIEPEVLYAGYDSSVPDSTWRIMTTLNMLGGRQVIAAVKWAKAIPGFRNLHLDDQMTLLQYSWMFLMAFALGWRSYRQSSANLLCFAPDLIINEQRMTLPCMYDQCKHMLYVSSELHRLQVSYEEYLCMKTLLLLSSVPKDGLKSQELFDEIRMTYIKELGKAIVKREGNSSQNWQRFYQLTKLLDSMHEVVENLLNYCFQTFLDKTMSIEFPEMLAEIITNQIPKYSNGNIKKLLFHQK
In short: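 Cells: GR-bla HeLa, endogenous GR with stably integrated GRE-beta-lactamase reporter. Treatment 18 h, 37 C, compounds delivered in DMSO. Detection via LiveBLAzer B/G FRET substrate, 2 h RT, fluorescence intensity.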

[17] = molecular target: Glucocorticoid receptor (Homo sapiens) (UniProt P04150); experiment: qHTS assay to identify small molecule antagonists of the glucocorticoid receptor (GR) signaling pathway (AID 720692; active means well fitted inhibition curve with a large enough effect in the signal ratio in the repeat runs, not every such curve was filed as active; the % refers to the signal ratio)
In short: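 Quantitative HTS in antagonist format: HeLa cells expressing endogenous GR and a stably integrated GRE-bla reporter, stimulated with 5 nM dexamethasone (final) alongside test compounds for 18 h.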

[18] = qHTS assay for small molecule agonists of the p53 signaling pathway - cell viability (AID 651633; calls by dose curve;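 further: p53RE-bla HCT reporter cells with a stable beta-lactamase p53 reporter; series mostly up to about 83 µM; nearly all actives have a fitted effect of over 30% in size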)
In short: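 p53RE-bla cells were treated with compound for 16 hours at 37 C. Cytotoxicity was then measured as CellTiter-Glo luminescence after 30 min at room temperature.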

[19] = qHTS assay for small molecule disruptors of the mitochondrial membrane potential (AID 720635); further: potency means the concentration at half of the fitted maximal effect
In short: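 HepG2 cells exposed to compound 1 hr at 37C, then Mito-MPS dye 30 min. Ratio read of aggregate (540/590 nm) versus monomer (490/535 nm) fluorescence.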

| Compound | Potency [1] | Potency [2] | Potency [3] | outcome [4] | outcome [5] | outcome [6] | outcome [7] | outcome [8] | outcome [9] | outcome [10] | outcome [11] | outcome [12] | outcome [13] | outcome [14] | outcome [15] | outcome [16] | Potency [17] | Potency [18] | Potency [19] |
| --- | --- | --- | --- | --- | --- | --- | --- | --- | --- | --- | --- | --- | --- | --- | --- | --- | --- | --- | --- |
| CCN(CC)CCOC(=O)C(C)(c1ccccc1)c1ccccc1 | inactive | inactive | inactive | inactive | inactive | inactive | inactive | inactive | inactive | inactive | inactive | inactive | inactive |  |  |  |  |  |  |
| C1CCC(C2CCCCC2)CC1 | inactive |  | inactive | inactive | inactive | inactive | inactive | inactive |  | inactive | inactive | inactive | inactive | inactive | inactive |  |  |  |  |
| CNC(=O)Oc1cccc(C(C)C)c1 |  | inactive | inactive | inactive | inactive | inactive | inactive | inactive |  |  | inactive | inactive | inactive |  | inactive | inactive | inactive |  |  |
| CCOP(=S)(OCC)SCSc1ccc(Cl)cc1 |  | inactive | inactive |  | inactive | inactive | inactive |  | inactive | inactive | inactive | inactive | inactive |  | inactive | inactive | inactive | inactive | inactive |
| O=C1CN=C(c2ccccc2)c2cc([N+](=O)[O-])ccc2N1 |  | inactive | inactive | inactive | inactive | inactive | inactive | inactive | inactive | inactive | inactive | inactive | inactive |  | inactive | inactive | inactive | inactive | inactive |
| O=C(O)C(Br)CBr (stereo not drawn) |  | inactive | inactive | inactive | inactive | inactive | inactive | inactive | inactive |  | inactive | inactive | inactive | inactive | inactive | inactive | inactive |  | inactive |
| CC1(C(=O)Nc2ccc(O)c(Cl)c2Cl)CCCCC1 |  | inactive |  | inactive | inactive | inactive | inactive | inactive | inactive |  | inactive | inactive | inactive | inactive | inactive |  |  | inactive | 7.7 µM (active) |
| CCCCOP(=O)(O)OCCCC | inactive |  | inactive | inactive | inactive | inactive | inactive | inactive | inactive |  | inactive | inactive | inactive |  |  | inactive | inactive |  | inactive |
| CC(C)(C)OC(=O)c1ncn2c1[C@@H]1CCCN1C(=O)c1c(Br)cccc1-2 | inactive | inactive | inactive |  | inactive | inactive | inactive | inactive | inactive | inactive | inactive | inactive | inactive |  | inactive |  |  |  |  |
| CC1(C)C(=O)NC(=O)NC1=O | inactive | inactive | inactive | inactive | inactive | inactive | inactive | inactive |  | inactive | inactive | inactive | inactive | inactive | inactive | inactive | inactive |  | inactive |
| CC(C)CC#N | inactive | inactive | inactive | inactive | inactive | inactive | inactive | inactive |  | inactive | inactive | inactive | inactive | inactive | inactive | inactive | inactive |  | inactive |
| C#CCN1C(=O)COc2cc(F)c(N3C(=O)C4=C(CCCC4)C3=O)cc21 | inactive | inactive |  | inactive | inactive | inactive | inactive | inactive | inactive | inactive | inactive | inactive | inactive | inactive | inactive | inactive | inactive |  |  |
| CC(Oc1ccc(Oc2ncc(C(F)(F)F)cc2Cl)cc1)C(=O)O (stereo not drawn) |  | inactive | inactive |  | inactive | inactive | inactive | inactive |  | inactive | inactive | inactive |  | inactive | inactive | inactive |  | inactive |  |
| O=[N+]([O-])c1cc(Cl)c(Cl)c(Cl)c1 | inactive | inactive | inactive |  | inactive | inactive | inactive | inactive |  | inactive | inactive | inactive | inactive | inactive | inactive |  |  |  |  |
| Fc1ccc(C2(Cn3cncn3)OC2c2ccccc2Cl)cc1 (stereo not drawn) | inactive | inactive | inactive |  | inactive | inactive | inactive | inactive | inactive | inactive | inactive | inactive | inactive | inactive | inactive | inactive |  |  |  |
| CCC(C)(C)c1cc(-n2nc3ccccc3n2)c(O)c(C(C)(C)CC)c1 |  | inactive | inactive | inactive | inactive | inactive | inactive |  | inactive | inactive | inactive | inactive | inactive | inactive | inactive | inactive | inactive | inactive | inactive |
| C(CCOCC1CO1)COCC1CO1 (stereo not drawn) |  | inactive | inactive | inactive | inactive | inactive | inactive |  | inactive | inactive | inactive | inactive | inactive | inactive | inactive | inactive | inactive | inactive | inactive |
| COC(=O)c1ccccc1S(=O)(=O)NC(=O)N(C)c1nc(C)nc(OC)n1 |  | inactive | inactive |  | inactive | inactive | inactive | inactive |  | inactive | inactive | inactive |  |  | inactive | inactive | inactive | inactive |  |
| CCCSP(=S)(OCC)Oc1ccc(Cl)cc1Cl (stereo not drawn) | inactive |  |  | inactive | inactive | inactive | inactive | inactive | inactive | inactive |  | inactive | inactive | inactive |  | inactive | inactive |  |  |
| O=C(Nc1ccccc1)N(Cc1ccc(Cl)cc1)C1CCCC1 |  |  | 61.1 µM (active) | inactive | inactive | inactive | inactive | inactive | inactive |  | inactive | inactive | inactive | inactive | inactive | inactive |  |  | 15.4 µM (active) |
| Nc1c(Br)cc([N+](=O)[O-])cc1[N+](=O)[O-] |  | 49.1 µM (active) | 61.8 µM (active) | inactive | inactive | inactive | inactive | inactive | inactive | inactive |  | inactive | inactive | inactive | inactive |  |  |  | 8.73 µM (active) |
| O=[N+]([O-])c1cccc2c([N+](=O)[O-])cccc12 | inactive | inactive | inactive | inactive | inactive | inactive | inactive | inactive | inactive | inactive |  | inactive | inactive | inactive | inactive | inactive | inactive |  |  |
